Assay outcomes from PubChem.
Shown are actives, neighbours in structure and some others; about 3.8% of the full set was active somewhere.
NALP3 yeast inh – blocks the NALP3 inflammasome reconstituted in yeast. Yeast reconstituted NLRP3/ASC/caspase-1, beta-gal luminescence, 24 h. inhibition, % at 10 µM. actives 0.39% (n = 330,000);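 active means inhibition of 50% or more; inactive means inhibition below 50%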;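 further: plate controls were induced DMSO wells for no effect and uninduced yeast grown without galactose for full effect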
TIM10 inh – growth inhibitors of TIM10 yeast strain; S. cerevisiae TIM10 strain growth, BacTiter-Glo luminescence, 24 h; inhibition, % at 10 µM; actives 1.4% (n = 330,000);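 active means inhibition of 40% or more at the single tested concentration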;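 further: wild-type TIM10 isogenic control strain grown at permissive 25 °C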
tim23-1 inh – inhibits growth of tim23-1 mutant yeast; S. cerevisiae tim23-1 growth, BacTiter-Glo luminescence, 24 h; inhibition, % at 20 µM; actives 1.3% (n = 330,000); AID 463212;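 active means growth inhibition of the mutant yeast at or above 50%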;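 further: temperature-sensitive mutant grown at 25 °C; plate controls were DMSO-treated mutant yeast for no effect and medium wells lacking yeast for full effect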
tim10-1 inh – inhibits growth of tim10-1 mutant yeast | S. cerevisiae tim10-1 ts strain growth, BacTiter-Glo, 24 h | actives 2.2% (n = 330,000) | AID 463190 | inhibition, % at 20 µM;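 active means inhibition of at least 40%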;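 further: mutant grown at 25 °C; 0% = DMSO wells with yeast and 100% = wells holding no yeast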
CR mimetic SO – yeast age-related superoxide inhibition as caloric restriction mimetic. superoxide response (% of plate mean), % at 10 µM. S. cerevisiae aged cells, superoxide DHE fluorescence; stronger effect = lower value. actives 0.18% (n = 330,000);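 active means superoxide response under a set limit, about three screen SD below normal, cut at about 65% in these data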;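 further: yeast aged for seven days with compound at 30 °C before DHE staining; 100% = average MFI of all compound-treated wells on the plate with controls excluded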
TIM10 conf – confirmation of TIM10 yeast growth inhibitors. inhibition, % at 10 µM. shares compounds with TIM10 inh. actives 63% (n = 4,600). S. cerevisiae tim10 strain growth, BacTiter-Glo luminescence, 24 h;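 active means inhibition of yeast growth at or above a set limit in either of two replicates at 10 µM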;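 further: this counterscreen used the strain with wild-type TIM10; 0% = yeast with DMSO and 100% = medium wells lacking yeast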
* marks the source's active call; other numbers are inactive results; . = no result shown.

SMILES	NALP3 yeast inh	TIM10 inh	tim23-1 inh	tim10-1 inh	CR mimetic SO	TIM10 conf
CCCc1nc(C(C)(C)O)c(C(=O)O)n1Cc1ccc(-c2ccccc2-c2nn[nH]n2)cc1	4	4	-5	-14	101	.
COc1ccc(Cl)cc1NC(=O)CC1S/C(=N/N=C2CCCCCC2)NC1=O (stereo unspecified)	12	12	25	28	81	.
CCOc1cccc(CNc2ccc(O)cc2)c1OCc1ccccc1Cl	12	28	49	29	90	.
N=C1SC(CC(=O)Nc2ccc([N+](=O)[O-])cc2)C(=O)N1c1ccccc1 (stereo unspecified)	-3	57*	5	-9	104	9
COc1ccc(-c2cc(-c3ccc(OC)cc3)nc(-c3ccc4c(c3)NC(=O)CO4)c2)cc1	8	41*	18	20	98	-4
COc1ccc2c(=O)c3c(=O)n(Cc4ccco4)c(-c4cc(OC)c(OC)c(OC)c4)nc3oc2c1	-1	13	2	2	92	.
COc1ccc(/C=C2\CCC/C(=C\C=N\N(C)C)C2=O)cc1	-9	31	31	26	88	.
O=C(C1Cc2ccccc2CN1S(=O)(=O)c1cccs1)N1CCCCCC1 (stereo unspecified)	-4	44*	31	33	86	33*
COc1nnc(-c2ccc(N3CCOCC3)c(NC(=O)C3CCCCC3)c2)c2ccccc12	-6	41*	33	35	108	25
CCCc1ccc(Oc2cn[nH]c2-c2ccc(O)c(C)c2O)cc1	43	71*	-277	-191	108	71*
CCOC(=O)CSc1nnc(-c2ccoc2C)n1-c1ccc(OCC)cc1	1	45*	25	37	101	-5
O=C(COc1ccc(Cl)cc1)Nc1ccc2c(c1)CCC2	48	41*	37	-8	97	-21
COc1ccc(-c2cc3c(nn2)-c2ccccc2C3=O)cc1	49	42*	27	18	177	45*
O=C(/C=C/c1ccccc1)NNc1ccc(Cl)cc1	31	44*	8	-19	92	48*
Cc1ccc(/C=N\Nc2cn[nH]c(=O)c2Cl)cc1	3	32	41	28	114	.
O=C(Cc1ccccc1F)Nc1nc(-c2cccs2)cs1	5	47*	28	16	119	-2
Fc1ccc(C2=Nc3cccc4cccc(c34)N2)cc1	23	44*	29	34	86	13
O=C(c1ccccc1)c1cccc(NC(=O)c2ccco2)c1	37	53*	42	36	110	60*
CS(=O)(=O)c1ccc2nc(NC(=O)CCN3C(=O)c4ccccc4C3=O)sc2c1	5	14	-3	-4	99	.
O=C(NNc1ccc([N+](=O)[O-])cc1)c1ccccc1Cl	22	3	-13	-37	73	.
COc1ccc(C(=O)NCC(=O)Nc2ccc(F)cc2)cc1OC	0	50*	-2	-6	99	-3
Cc1cc(C)cc(SCc2noc(C(=O)NCCC(C)C)c2C(=O)NCCC(C)C)c1	22	-15	-6	-7	106	.
Cc1nnc(SCC(=O)N2CCC(c3noc4ccc(F)cc34)CC2)s1	12	37	48	34	121	.
CC(=O)C1=C(C)Nc2ncnn2C1c1ccccc1F (stereo unspecified)	-1	97*	1	2	101	8
Fc1ccccc1NC(=S)NCCc1ccccc1	25	15	18	33	91	.
SMILES	NALP3 yeast inh	TIM10 inh	tim23-1 inh	tim10-1 inh	CR mimetic SO	TIM10 conf
Cn1c(SCC(=O)Nc2cc(C(C)(C)C)nn2-c2ccccc2)nc2ccccc21	9	43*	40	29	98	-20
C[C@@H](C(=O)N1CCN(C(=O)OC(C)(C)C)CC1)n1cc(CCC(=O)O)nn1	5	-10	-2	0	103	.
CC(C)C(c1nnnn1Cc1ccco1)N1CCN(c2nc3ccccc3s2)CC1 (stereo unspecified)	8	45*	21	28	81	-25
COc1cccc(-n2nnnc2SCC(=O)NCCc2ccccc2)c1	-10	16	28	22	89	.
O=c1[nH]cnc2c1c(-c1ccccc1)cn2-c1ccc(Br)cc1	-63	42*	43	31	97	38*
O=C(Nc1ccc(NC(=O)C2CCCCC2)nc1)c1cccs1	-9	47*	47	22	107	23
Oc1[nH]c2ccccc2c1N=Nc1ccc(C(F)(F)F)cn1	37	53*	25	26	95	29
O=C(O)c1ccccc1C(=O)NNc1ccc(Cl)cc1	2	46*	8	26	95	30*
COc1ccc(OCc2nnc(SCC(=O)Nc3ccccc3Cl)o2)cc1	6	3	-1	-14	92	.
CCC(C(=O)Nc1cc(C)nn1-c1nc(C)cc(C)n1)c1ccccc1 (stereo unspecified)	16	44*	16	26	97	-1
N/C(=N\OC(=O)c1ccc2ccccc2c1)c1ccccc1Cl	26	84*	15	36	117	85*
CC(=O)Nc1ccc(S(=O)(=O)NCCC(=O)NCC2COc3ccccc3O2)cc1 (stereo unspecified)	1	7	3	5	94	.
Cc1[nH]nc(N=CC2=C(O)CC(C)(C)CC2=O)c1-c1ccc(Cl)cc1	1	41*	21	36	115	30*
COc1ccc(N2C(=O)CSC2c2ccc3c(c2)OCO3)c(OC)c1 (stereo unspecified)	-22	41*	21	40	94	27
C=CCn1c(=NC(=O)c2ccco2)sc2cc(C(=O)OCC)ccc21	14	-5	8	-4	100	.
CC(C)(C)OC(=O)NCc1ccc(CNC(=O)c2[nH]cnc2C(=O)NCC(=O)OCc2ccccc2)cc1	-5	0	7	9	97	.
O=C(N/N=C/c1ccc(O)c(O)c1)NC12CC3CC(CC(C3)C1)C2	4	-3	13	20	145	.
O=C(CSc1nnc(C2CC2)n1CC1CCCO1)Nc1ccc(Cl)cc1 (stereo unspecified)	1	8	2	-12	98	.
CC(=O)Oc1c(C)cc(O)c2ccccc12	6	11	20	22	113	.
CC(=O)Nc1ccc(/C=C(\C#N)C(=O)NC2CCCCC2C)cc1 (stereo unspecified)	16	68*	47	38	89	45*
COc1cccc2cc(C(C)=O)oc12	3	-13	6	26	95	.
O=C(Nc1ccc(Cl)cc1)N1CCC(c2nc(-c3ccc(F)cc3)no2)CC1	38	48*	20	32	124	10
COc1cc(/C=N/n2c(C3CCCCC3)n[nH]c2=S)ccc1O	-4	20	8	27	98	.
